An excerpt weighted towards active compounds, which were near 11% of everything screened.
G9a inh: qHTS Assay for Inhibitors of Histone Lysine Methyltransferase G9a; G9a H3K9 monomethylation, AlphaScreen, 2 h; Potency, µM (titrated, usually from 102 µM), hits mostly inhibitors; hit rate 8.8% among 350,000; also: nearly all actives have a fitted effect of over 75% in size
Target sequence (Q96KQ7 913-1193 limits assumed): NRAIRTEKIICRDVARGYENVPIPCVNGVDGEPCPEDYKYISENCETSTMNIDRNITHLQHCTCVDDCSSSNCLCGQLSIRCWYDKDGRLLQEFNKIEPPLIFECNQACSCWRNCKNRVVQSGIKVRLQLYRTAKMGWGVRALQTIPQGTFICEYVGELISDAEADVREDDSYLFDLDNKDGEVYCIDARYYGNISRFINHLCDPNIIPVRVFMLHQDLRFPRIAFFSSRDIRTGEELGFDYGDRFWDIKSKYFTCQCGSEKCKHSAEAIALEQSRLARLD
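AlphaScreen detection with an anti-monomethyl H3K9 antibody quantified product after a 2 h room-temperature reaction containing 500 nM biotinylated H3K9 peptide, 20 µM SAM and 20 nM enzyme, which had been preincubated 15 min with compound.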
Tau ThT inhib: qHTS for Inhibitors of Tau Fibril Formation, Thioflavin T Binding. Microtubule-associated protein tau (Homo sapiens), P10636. recombinant tau K18 P301L, heparin-induced fibrillization, ThT fluorescence. Potency, µM (titrated, usually from 57.4 µM), actives largely listed as inhibitors. hit rate 2.1% among 270,000; also: nearly all actives have a fitted effect of over 55% in size
Target sequence (P10636 561-689 P618L limits assumed): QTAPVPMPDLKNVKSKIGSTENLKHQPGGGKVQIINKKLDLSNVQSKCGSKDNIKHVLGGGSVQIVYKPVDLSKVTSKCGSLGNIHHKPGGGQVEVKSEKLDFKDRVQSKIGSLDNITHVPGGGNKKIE
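In this qHTS, human K18 P301L tau is incubated with compound and heparin for 6 hr at 37 C, and Thioflavin T fluorescence then reports fibril load.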
Coupling enz: qHTS Assay for Inhibitors of Fructose-1,6-bisphosphate Aldolase from Giardia Lamblia: Coupling assay counterscreen. coupling enzyme system counterscreen, AmpLite Red fluorescence. hit rate 0.67% among 290,000. activity change, negative = inhibition, % at 58.2 µM, hits read low; in the data active = activity change below about -30%
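Final compound at 57.5 uM, incubated 10 min at RT with coupling enzyme reagent (glyceraldehyde-3-phosphate), then 20 min with substrate and AmpLite Red detection. Fluorescence read at 525/598 nm; tests interference with the coupling assay, not aldolase inhibition.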
Tau FP inhib: qHTS for Inhibitors of Tau Fibril Formation, Fluorescence Polarization. Microtubule-associated protein tau (Homo sapiens), P10636. K18 P301L tau heparin fibrillization, Alexa594 FP, 6 h. Potency, µM (titrated, usually from 57.7 µM), most hits filed as inhibitors. hit rate 0.39% among 280,000. AID 1468, 2008; also: nearly all actives have a fitted effect of over 55% in size
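Recombinant K18 P301L […], labeled with Alexa 594 at 0.24 uM over 15 uM unlabeled; heparin inducer 20 uM final; 37 C, 6 hr; FP endpoint.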
Sfp inh: qHTS Assay for Inhibitors of Bacillus subtilis Sfp phosphopantetheinyl transferase (PPTase) | Biochemical Sfp PPTase activity, qHTS | hit rate 3.5% among 310,000 | 4'-phosphopantetheinyl transferase ffp (Bacillus subtilis), Q9F4F7 | Potency, µM, usual class: inhibitors;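 also: the enzyme is Sfp with the accession as filed and its product quenches rhodamine fluorescence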
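Fluorescence-quenching assay: 15 nM Sfp-PPTase preincubated 15 min at room temperature with compound, then 5 uM rhodamine-CoA and 12.5 uM BHQ-2-labelled YbbR peptide added. Fluorescence (ex 525/em 598 nm) read at start and after 30 min; difference gives rate.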
Tau fluor cs: Counterscreen qHTS for Inhibitors of Tau Fibril Formation, Fluorescence Polarization; Potency, µM (top dose mostly 57.7 µM); tau K18 P301L (four-repeat tau fragment) Alexa594 fluorescence, heparin fibrillization; hit rate 0.93% among 280,000; also: nearly all actives have a fitted effect of over 55% in size
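Human K18 P301L tau (15 uM unlabeled plus 0.24 uM Alexa 594-labeled, final) in 100 mM sodium acetate pH 7 was mixed with compound and 20 uM heparin and incubated 6 hr at 37 C.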
Hits are given with their value; - = inactive; ? = inconclusive; . = no result given; [ ] = dose if it differs, or a comment. Unless noted, calls follow the shape of the dose curve; as a rule, active = well fitted curve in the direction sought with a large enough effect; inconclusive = small, poorly fitted or top-dose-only effect, or another doubt; inactive = no such curve, though single readings can be large; an effect the other way counts as inactive or inconclusive.

SMILES	G9a inh	Tau ThT inhib	Coupling enz	Tau FP inhib	Sfp inh	Tau fluor cs
O=C(Nc1ccc2c(c1)OCO2)c1c[nH]c(=O)n(-c2ccc(F)cc2)c1=O	56µM	.	-	.	-	.
CC1=C(C#N)C(c2ccc(O)cc2)C(C#N)=C(C)N1	-	-	-	-	-	-
CC(=O)Nc1ccc2nc(-c3ccccn3)[nH]c2c1	?	-	-	-	50.1µM	-
CC1=NN(c2ccc(C)c(C)c2)C(=O)/C1=C\C=C\c1ccc([N+](=O)[O-])o1	?	25µM	-	?	-	?
COc1ccc(OCC(O)CN2CCN(c3ccccc3)CC2)cc1 (centres undefined)	-[0.501 µM]	-	-	-	-	-
Cc1cc(=O)n(Cc2ccccc2)c(O)c1C#N	-[0.501 µM]	.	-	.	-	.
O=C(Nc1ccc2nc(SCc3ccccc3)sc2c1)c1ccccc1F	-	-	.	?	.	?
COc1cc(/C=C/C(=O)OCc2csc(CC(=O)Nc3ccc(C)cc3)n2)ccc1OCC#N	10µM	.	.	.	.	.
Cc1cnc2c(C(=O)O)cnn2c1	56µM	-	-	-	-	-
O=C1NC(=Nc2ccc(O)cc2)S/C1=C\C=C\c1ccco1	50.1µM	1.58µM	-	?	-	?
Cc1ccc(N2C(=O)C(CC(=O)Nc3cccc(F)c3)N(CCc3ccccc3F)C2=O)cc1 (centres undefined)	-	-	.	?	.	?
Cc1cc(C)c2cc(C(=O)Nc3ccc(C)c(F)c3)[nH]c2c1	44.7µM	.	-	.	-	.
C=CCNc1nc(C2(C)CC3(CC(C)(C)OC3=O)C(=O)O2)cs1 (centres undefined)	40µM	-	-	-	-	-
CSCc1ccc(C(=O)N2CCC(CCC(=O)N(C)Cc3ccccc3)CC2)o1	-	.	-	.	50.1µM	.
CCCCn1c(N)c(N(CC(C)C)C(=O)CSCc2c(C)noc2C)c(=O)[nH]c1=O	45µM	.	.	.	.	.
COc1ccc(C(=O)c2sc3nc4c(c(C(F)(F)F)c3c2N)CN(C(C)=O)CC4)cc1OC	-	14.1µM	.	-	.	-
Oc1ccc2ccccc2c1C=Nc1ccccc1Br	.	.	-	.	-	.
Cc1c(Cl)cccc1NC(=O)CSc1ncc(S(=O)(=O)c2ccc(C(C)C)cc2)c(=O)[nH]1	-	-	.	-	.	-
O=C(Nc1nc2ccc(SC(F)F)cc2s1)c1ccc(NS(=O)(=O)c2ccc(F)c(F)c2)cc1	-	?	-	13µM	-	?
CC(=O)NC1C(=O)N(Cc2ccccc2)c2ccc(Br)cc21 (centres undefined)	40µM	.	-	-	-	-
NC(=O)c1nn(-c2ccccc2)c(=O)cc1O	-[12.7 µM]	-	-	-	-	-
CCN(CC)CCN(C(=O)c1ccc2ccccc2c1)c1nc2ccc(OC)cc2s1	79µM	.	-	.	-	.
COc1ccc2c(c1)C(c1ccccc1C)CC(=O)O2 (centres undefined)	?	-	-	-	-	?
COc1ccc(CC(=O)Nc2cc(Cl)ccc2N2CCCC2)cc1	45µM	.	-	.	-	.
COC(=O)CN(C(=S)Nc1ccc(F)cc1)C1CC(=O)N(c2ccc(OC)cc2)C1=O (centres undefined)	39.8µM	-	-	-	-	-
SMILES	G9a inh	Tau ThT inhib	Coupling enz	Tau FP inhib	Sfp inh	Tau fluor cs
Cc1ccc(NC(=O)CSc2nnc(COc3ccc(Cl)cc3)o2)cc1	-	?	.	-	.	?
Cc1cc(C)c(S(=O)(=O)ON2C(=O)c3ccccc3C2=O)cc1C	.	?	-	?	20µM	-
Cc1ccc(S(=O)(=O)Nc2ccccc2-c2ccccc2NS(=O)(=O)c2ccc(C)cc2)cc1	-	?	-	-	-	-
Oc1c(CN2CCN(c3ccccc3)CC2)cc(Br)c2cccnc12	-	-	-	-	-	-
CCC(=O)Nc1ccc(C(=O)CN2CCC(C)CC2)cc1	10µM	?	-	-	-	-
Cc1ccc(C)c(S(=O)(=O)NCCc2csc(-c3ccc(Cl)cc3)n2)c1	-	-	.	-	.	?
CCc1ccc(-n2cccc2/C=C2/C(=N)N3C(=NC2=O)SN=C3S(C)(=O)=O)cc1	45µM	?	-	-	-	-
CCn1cc(Cl)c(C(=O)Nc2ccccc2C(N)=O)n1	-	-	-	-	-	-
CCCSc1ncc(Cl)c(C(=O)Nc2sc3c(c2C(N)=O)CCCC3)n1	-	-	.	-	.	-
O=C(CN1C(=O)CCc2cc(Br)ccc21)Nc1ccc(OC(F)(F)F)cc1	-	-	.	?	.	-
CC(=O)c1c(C)nc(-c2ccc3c(c2)OCO3)n1O	56µM	-	-	-	-	-
COc1ccc(OCC(=O)NC2CC(=O)N(c3cccc(OC)c3)C2)cc1 (centres undefined)	-	-	.	-	.	-
Cc1c(C(=O)NCCc2ccccc2)cccc1-n1cnc2cccnc21	-	-	.	-	.	-
CCCCn1c(N)c(N(CCOC)C(=O)c2cc(-c3ccccc3)nc3ccccc23)c(=O)[nH]c1=O	-	.	.	.	.	.
CCc1ccc2oc(-c3ccc(OC)cc3)cc(=Nc3cccc(C(=O)O)c3)c2c1	?	?	-	-	?	-
CCN1CCN(C(=O)C(C)Nc2cc(Cl)c(OC)cc2OC)CC1 (centres undefined)	39.8µM	?	-43.0	?	-	-
CCOC(=O)CSC1=C(C#N)C(c2ccc(Cl)cc2)CC(=O)N1 (centres undefined)	79.4µM	-	-	-	-	-
Cc1c(C(O)CN2CCN(Cc3ccc4c(c3)OCO4)CC2)c2ccccc2n1C (centres undefined)	?	?	-	-	-	?
COC(=O)C/C=C\[C@@H](C)[C@@H](/C=N\O[C@@H](C)CN1CCCc2nc(C)c(C)cc21)OC	.	-[11.5 µM]	-	-[11.6 µM]	-	-[11.6 µM]
O=C(Cc1ccc(S(=O)(=O)N2CCOCC2)s1)NC1CCCCC1	13µM	.	.	.	.	.
COc1cccc(NC(=O)CSc2cc(C)c3ccccc3n2)c1	-	-	.	-	.	-

Assay outcomes (PubChem)
